# Source: ChEMBL document CHEMBL3433997, “St. Jude Leishmania screening dataset” (2016)
# Target: Glucose transporter (Leishmania mexicana) (UniProt O61059)
# Experiment: ST_JUDE_LEISH: Cytotoxicity at 2uM final concentration against transgenic Leishmania Mexicana promastigotes LmGT2 that are glucose transport deficient and complemented with the L. Mexicana glucose transporter 2. Activity is measured by DNA content using SYBR green in vitro
# Format: functional
row,Compound,inhibition [%]
1,O=C(NCCCN1CCCC1=O)c1cnc(N2CCC(Oc3ccccc3)CC2)c(Cl)c1,0.19
2,O=C(Nc1ccc(C(F)(F)F)cc1)c1ccc(S(=O)(=O)NC2CCN(Cc3ccccc3)C2)cc1 (stereo not given),2.71
3,Nc1nc(N)c2c(ccc3[nH]c(-c4ccccc4Cl)nc32)n1,61.8
4,c1cc(-c2ccc(CN3CCN(c4ccncc4)CC3)cc2)cc(-c2nc3ccccc3[nH]2)c1,2.1
5,CCCS(=O)(=O)N1CCC(CO)(Cc2ccccc2C(F)(F)F)CC1,2.87
6,CC(C)C(=O)Nc1c(F)cc(F)cc1CCc1ccc(O)cc1,5.01
7,Cc1ccc(S(=O)(=O)NC2=NC(=N)N(OCc3ccc(Cl)c(Cl)c3)C(C)(C)N2)cc1,13.9
8,O=c1cc(NCCCCNCc2cccc(Cl)c2)[nH]c2ccccc12,1.87
9,COc1ccc(Cc2cnc3nc(N)nc(N)c3c2C)cc1,41.3
10,CC(CN1CCN(C)CC1)C(=O)Nc1ccc(-c2ccc(-c3nc4ccccc4[nH]3)s2)cc1 (stereo not given),3.56
11,CN(C)Cc1cccc(-c2ccc3ccnc(N)c3c2)c1,1.17
12,O=S(=O)(c1cccc2cccnc12)N1CCN(C2CCCCC2)CC1,7.83
13,COc1ccccc1-n1c(-c2ccc3ccccc3c2)csc1=NC(=O)c1ccccc1,-4.04
14,CCOc1ccc2c(=NN=Cc3cccc(OC)c3)cc(C)[nH]c2c1,-0.12
15,Cc1c(Cl)cccc1N=C(S)NN=Cc1ccccn1,-0.2
16,O=C(Cn1c2ccccc2c(=O)c2ccc(Cl)cc21)Nc1ccc(C(F)(F)F)cc1,-1.59
17,COc1ccc(C2CC(=O)C3=C(C2)NC(C)=C(C(=O)OC(C)C)C3c2ccccc2F)cc1OC (stereo not given),1.65
18,Cc1cccc2nc(-c3ccc(-c4cccc(CNC(C)C)c4)s3)[nH]c12,3.77
19,COc1ccc(-c2cccc(NC(=O)c3cccc(Cl)c3)c2)cc1CN1CCCC1,-1.22
20,Cc1cccc(NC(=O)c2cnc(N3CCN(c4ccncc4)CC3)c(Cl)c2)c1,6.53

row,Compound,inhibition [%]
1,CC(C)CNCc1ccc(-c2ccc(CN(CCCN3CCN(C)CC3)C(=O)CCC3CCCC3)cc2)cc1,3.97
2,CC(C)C(=O)NC(c1cccs1)c1cc(Cl)c2cccnc2c1O (stereo not given),-0.45
3,CN1CCCC(CN2CCN(Cc3ccc(-c4cccc(-c5nc6cc(F)ccc6[nH]5)c4)cc3)CC2)C1 (stereo not given),2.3
4,O=C(Nc1ccc(OC2CCN(Cc3ccccc3)C2)c(Cl)c1)c1cccs1 (stereo not given),1.66
5,Cc1cc(C)c(NC(=O)N2CCCN(CCCCCNC(=O)/C=C/c3ccc(Cl)c(Cl)c3)CC2)c(C)c1,2.56
6,COc1cc(C)cc(CN2CCC(Cc3ccccc3)CC2)c1O,1.48
7,Cc1ccccc1C1CCN(C2CCC(NC(=O)/C=C/c3cccc(F)c3)CC2)CC1 (stereo not given),7.51
8,COc1ccc(CN(C)CCOc2ccc(NC(=O)c3cccc4c(=O)c5cc(SC)ccc5[nH]c34)cc2)cc1OC,3.5
9,COc1cc(-c2cc(-c3ccc(S(C)(=O)=O)cc3)cnc2N)ccc1O,9.19
10,Cc1ccc(O)cc1Nc1ccnc2ccc(-c3csc(CNCCN4CCOCC4)n3)cc12,1.59
11,CCN(CC)S(=O)(=O)c1ccc(C(=O)Oc2ccccc2N(Cc2ccc(OC)cc2)C2=NS(=O)(=O)c3ccccc32)cc1,2.59
12,O=C(Nc1cccc(-c2nn3ccccc3c2-c2ccnc(Nc3ccccc3)n2)c1)c1cc(F)ccc1F,-2.21
13,NC(=O)c1ccc(C(=O)Nc2cccc(-c3cccc(-c4nc5cc(C(F)(F)F)ccc5[nH]4)c3)c2)cc1,2.11
14,CC(=O)Nc1ccc(C(=O)Nc2cccc(-c3csc(-c4nc5ccccc5[nH]4)c3)c2)cn1,-0.51
15,CC(C)(C)CNc1noc(-c2sccc2Br)n1,-0.7
16,c1ccc([C@H]2CN3CCSC3=N2)cc1,-0.34
17,Cc1nc(N)nc(N)c1Oc1cccc(Cl)c1,0.35
18,COc1ccc(CN(C)CCCc2ccc(NC(=O)c3cccc4c(=O)c5cccc(F)c5[nH]c34)cc2)cc1OC,10.1
19,C=CCOC(=O)N1CCC(CNCc2cccc(-c3cccc(-c4nc5ccccc5[nH]4)c3)c2)C1 (stereo not given),0.62
20,CCC[C@@H]1CCN[C@H]([C@H](O)c2ccnc3ccc(OC)cc23)C1,4.53
